Compound activity deposited in PubChem by National Center for Advancing Translational Sciences (NCATS).
An excerpt weighted towards active compounds, which were near 3.9% of everything screened.
p53null 39C tox – p53 null cell cytotoxicity, nonpermissive temperature | AID 904 | H1299 p53-null (neo) cells, 39C, ATPlite viability, 24 h | Potency, µM (highest dose often 46.1 µM), for the others: at the highest dose activity, negative = cell killing, hits mostly cytotoxic | actives 0.97% (n = 55,000);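 also: potency is read from the fitted curve at half-maximal effect; 0% = DMSO only and -100% = full killing by 100 µM tamoxifen; nearly all actives have a fitted effect of over 50% in size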
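Cells seeded at 600/well, 37C overnight. Compound added (up to 46 uM), plates shifted to 39C for 24 hr. ATPlite added, luminescence read after 20 min at room temperature.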
NTMT1 inh – blocks human N-terminal methyltransferase 1 activity. Q9BV86. NTMT1 MTase-Glo SAH luminescence, purified enzyme. Potency, µM (highest dose often 114 µM), inactives show top-dose activity change, negative = inhibition, actives largely listed as inhibitors. actives 2.5% (n = 59,000). AID 1645870;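 also: potency is read from the fitted curve at half-maximal effect; plate controls were DMSO vehicle for no effect and no enzyme for full effect; nearly all actives have a fitted effect of over 65% in size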
FH mod – Identification of activators of human fumarate hydratase by quantitative high-throughput screening. Fumarate hydratase, mitochondrial (Homo sapiens), P07954. FH coupled MDH/diaphorase resazurin fluorescence, 15 min. Potency, µM (series often up to 79.9 µM), for the others: top-dose activity change, negative = inhibition, usual class: inhibitors. actives 0.22% (n = 54,000). AID 1347055, 2019; also: potency is read from the fitted curve at half-maximal effect; % is scaled to controls: 0 for no effect and ±100 for the full control effect; the screen sought activators but most active calls are inhibition curves; nearly all actives have a fitted effect of over 45% in size
p53null 32C kill – selectivity test: cytotoxicity in p53 null cells, permissive temperature | H1299-neo p53 null cells, ATP luminescence, 24 h, 32C | actives 0.62% (n = 55,000) | Potency, µM (series often up to 46.1 µM), inactives show at the highest dose activity change, negative = cytotoxicity, actives largely listed as cytotoxic;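 also: potency is read from the fitted curve at half-maximal effect; 0% = DMSO only and -100% = full killing by 100 µM tamoxifen; nearly all actives have a fitted effect of over 55% in size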
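We seeded p53-null H1299-neo cells, incubated them overnight at 37C, and added compounds across a range up to 46 uM. After 24 hours at 32C, ATP reagent was applied for 20 min at room temperature and luminescence recorded.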
DRV1 agonist – activates human resolvin D1 receptor GPR32 | O75388 | CHO-K1 GPR32 beta-arrestin PathHunter luminescence, 90 min; zero percent set by DMSO-only wells | activation, % at 76.9 µM | actives 2.5% (n = 48,000);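 active = activation of at least 60% and not above a set upper limit, about 1 call in 100 departs from these limits; inconclusive = activation of 40% to 60%, or above that upper limit; inactive = activation under 40%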; also: 0% is about no effect
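PathHunter beta-arrestin recruitment in CHO-K1 cells stably expressing ProLink-tagged GPR32. Cells were exposed to compound for 90 min at 37 C, then chemiluminescence was read after 1 h detection at ambient temperature; DMSO served as basal control.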
GALC G270D act – galactocerebrosidase G270D activity enhancement, cell-based. actives 0.1% (n = 45,000). 145M-Twi-hGALC-G270D cells (Twitcher mouse brain line with human GALC G270D), HMU-beta-Gal fluorescence, 48 h. Potency, µM (top dose mostly 57.5 µM), hits mostly activators; also: potency is read from the fitted curve at half-maximal effect; 0% is about no effect; nearly all actives have a fitted effect of over 65% in size
Target sequence (P54803 whole entry G286D): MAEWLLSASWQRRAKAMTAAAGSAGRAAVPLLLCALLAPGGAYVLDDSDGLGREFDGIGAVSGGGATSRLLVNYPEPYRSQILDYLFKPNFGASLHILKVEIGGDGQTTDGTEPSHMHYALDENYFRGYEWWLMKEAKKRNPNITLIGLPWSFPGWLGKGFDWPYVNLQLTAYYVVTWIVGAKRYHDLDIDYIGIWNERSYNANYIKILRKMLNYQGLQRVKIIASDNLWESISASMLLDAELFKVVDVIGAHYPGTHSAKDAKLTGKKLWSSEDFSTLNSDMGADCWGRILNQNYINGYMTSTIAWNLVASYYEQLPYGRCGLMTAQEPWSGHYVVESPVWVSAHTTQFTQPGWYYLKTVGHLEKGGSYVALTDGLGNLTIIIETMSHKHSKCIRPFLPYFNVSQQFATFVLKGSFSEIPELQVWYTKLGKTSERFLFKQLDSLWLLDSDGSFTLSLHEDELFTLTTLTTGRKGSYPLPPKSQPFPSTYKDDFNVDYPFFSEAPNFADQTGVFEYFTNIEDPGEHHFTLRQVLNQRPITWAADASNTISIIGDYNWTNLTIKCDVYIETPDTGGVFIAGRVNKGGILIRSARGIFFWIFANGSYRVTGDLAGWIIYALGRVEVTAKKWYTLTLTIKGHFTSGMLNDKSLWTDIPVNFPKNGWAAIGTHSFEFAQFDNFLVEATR
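Fluorescence readout: HMU-β-gal cleavage by mutant GALC (0.1 mM final, citrate/phosphate pH 5.2 with 1 mg/mL taurocholate), stopped with carbonate/bicarbonate plus Triton X-100. Cells: murine Twitcher 145M-Twi expressing human G270D GALC; qHTS for activators.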
* marks the source's active call; other numbers are inactive results; ! = repeats disagree; [ ] = dose if it differs, or a comment. Unless noted, calls follow the shape of the dose curve; as a rule, active = well fitted curve in the direction sought with a large enough effect; inconclusive = small, poorly fitted or top-dose-only effect, or another doubt; inactive = no such curve, though single readings can be large; an effect the other way counts as inactive or inconclusive.

How did Nc1ccc2oc(-c3ccccc3Br)nc2c1 do in these assays?
p53null 39C tox: 13µM*; NTMT1 inh: inconclusive; FH mod: -6%; p53null 32C kill: inconclusive; DRV1 agonist: 9; GALC G270D act: inactive

Results for Cc1ccccc1S(=O)(=O)N1CCc2cc(-c3nc(NC(=O)Cc4ccc5c(c4)OCO5)sc3C)ccc21 ?
NTMT1 inh: 27%

How did CC(C)C(=O)Nc1cccc(C(F)(F)F)c1 do in these assays?
NTMT1 inh: -8%[57.5 µM]; FH mod: -8%[53.3 µM]; DRV1 agonist: 61*; GALC G270D act: inactive

What do the screens show for `C=CC(=O)Nc1cccc(C)c1Nc1ncc2cc(-c3c(Cl)c(OC)cc(OC)c3Cl)ccc2n1`?
NTMT1 inh: 14%; FH mod: -23%

What do the screens show for `Cc1ccccc1OCC(O)Cn1c(=N)n(CCN2CCCCC2)c2ccccc21` (stereo not drawn)?
p53null 39C tox: 20µM*; NTMT1 inh: inconclusive; FH mod: 0%; p53null 32C kill: -4%; DRV1 agonist: 20; GALC G270D act: inactive

Results for COc1cc(NS(=O)(=O)c2ccc3[nH]c4c(c3c2)CCCC4)cc(OC)c1OC ?
p53null 39C tox: inconclusive; NTMT1 inh: -16%; FH mod: inconclusive; p53null 32C kill: -2%; DRV1 agonist: 82*; GALC G270D act: inactive

How did Cc1ccccc1Cn1nc(C)c(NC(=O)c2cc(CC(C)C)on2)c1C do in these assays?
p53null 39C tox: -23%; p53null 32C kill: 15%; DRV1 agonist: 64*

Results for CC(=O)NC1=C(NC2CCS(=O)(=O)C2)C(=O)c2ccccc2C1=O (stereo not drawn) ?
p53null 39C tox: inconclusive; p53null 32C kill: 11µM*

How did COc1cc(N2CCN(C)CC2)ccc1Nc1ncc2c(n1)N(C)c1ccccc1C(=O)N2C do in these assays?
NTMT1 inh: -23%

Results for COc1ccc(-n2ccnc(NCCc3ccc(S(N)(=O)=O)cc3)c2=O)cc1Cl ?
p53null 39C tox: -14%; NTMT1 inh: 14%; FH mod: 5%; p53null 32C kill: -5%; DRV1 agonist: inconclusive; GALC G270D act: inactive

How did CCOc1c(CC2C(=O)Nc3ccc(Br)cc32)cccc1OC (stereo not drawn) do in these assays?
p53null 39C tox: 14%; NTMT1 inh: -5%; FH mod: -10%; p53null 32C kill: 8%; DRV1 agonist: inconclusive; GALC G270D act: inactive

How did NCCCC[C@H](N)C(=O)Nc1ccc(Cl)cc1C(=O)c1ccc[nH]1 do in these assays?
NTMT1 inh: -13%

Results for CN1CCN(c2ccc(-c3nc(-c4ccccc4)no3)cc2[N+](=O)[O-])CC1 ?
p53null 39C tox: -3%; NTMT1 inh: 1%; FH mod: -10%; p53null 32C kill: 3%; DRV1 agonist: 83*; GALC G270D act: inactive

What do the screens show for `COc1ccc(CNC(=O)c2cc(-c3cncc(C)c3)ncc2-c2nccs2)nc1OC`?
NTMT1 inh: 2%[57.5 µM]; FH mod: 0%

How did C[C@@H]1N[C@H]2N(C1=O)c1ccccc1[C@@]2(O)C[C@@H]1C(=O)N[C@@H](C)c2nc3ccccc3c(=O)n21 do in these assays?
NTMT1 inh: 1%[29.8 µM]; FH mod: 8%[53.3 µM]

What do the screens show for `Nc1nc(-n2cc(C(=O)O)c(=O)c3cc(F)c(N4CC(O)C4)c(Cl)c32)c(F)cc1F`?
NTMT1 inh: 1%[29.8 µM]; FH mod: 7%[53.3 µM]

Results for COc1ccc(NC(=O)c2cnn3c(C)cc(C)nc23)cc1F ?
NTMT1 inh: -1%

How did C=C(CCO)C(=O)OCC1OCC(OC(=O)C(=C)CCO[C@@H]2O[C@H](COC(=O)C(=C)CCO[C@@H]3O[C@H](CO)[C@@H](O)[C@H](O)[C@H]3O)[C@@H](O)[C@H](O)[C@H]2O)C(O)C1O (stereo partly drawn) do in these assays?
NTMT1 inh: 4%[12.6 µM]; FH mod: 2%[20.6 µM]

What do the screens show for `CCOC(=O)Nc1cc(-c2ccc(C)c(NS(C)(=O)=O)c2)nn2c(C)nnc12`?
NTMT1 inh: 4%[57.5 µM]; FH mod: 3%

What do the screens show for `O=C1N(Cc2ccccc2)c2ccccc2C1(O)c1c[nH]c2ccccc12` (stereo not drawn)?
p53null 39C tox: -12%; NTMT1 inh: 4%; FH mod: -17%; p53null 32C kill: 14%; DRV1 agonist: inconclusive; GALC G270D act: inactive

What do the screens show for `CC(C)[N+](C)(C)CC(O)COc1cccc2ccccc12` (stereo not drawn)?
NTMT1 inh: 8.9µM*; FH mod: -1%[53.3 µM]; DRV1 agonist: 6; GALC G270D act: inactive

How did O=C(Cn1nc2c(cc1=O)CCCC2)NCc1ccc(Cl)cc1 do in these assays?
p53null 39C tox: 15%; NTMT1 inh: 13%; FH mod: 5%; p53null 32C kill: 18%; DRV1 agonist: -6; GALC G270D act: inactive

How did O=C1OC2(c3ccccc31)c1cc(I)c(O)c(I)c1Oc1c2cc(I)c(O)c1I do in these assays?
NTMT1 inh: 1µM*; FH mod: inconclusive; DRV1 agonist: -64; GALC G270D act: inactive

What do the screens show for `CCOc1ccccc1NC(=O)COC(=O)CC(C)(C)CC1=NS(=O)(=O)c2ccccc2N1`?
p53null 39C tox: 4%; NTMT1 inh: 5%; FH mod: -3%; p53null 32C kill: 14%; DRV1 agonist: 83*; GALC G270D act: inactive

What do the screens show for `CC1(C)OCCn2c1nc1c(N3CCOCC3)nc(-c3cnc(N)nc3)nc12`?
NTMT1 inh: 13%

What do the screens show for `CCOc1ccc(C(=O)Nc2ccc3c(c2)OCCO3)cc1Br`?
p53null 39C tox: 13µM*; NTMT1 inh: 0%; FH mod: -3%; p53null 32C kill: inconclusive; DRV1 agonist: 16; GALC G270D act: inactive

What do the screens show for `CCOc1ccccc1CC1C(=O)Nc2ccc(Br)cc21` (stereo not drawn)?
p53null 39C tox: inconclusive; NTMT1 inh: inconclusive; FH mod: -23%; p53null 32C kill: 18%; DRV1 agonist: 73*; GALC G270D act: inactive

How did Cc1cccc(C(=O)Nc2sc3c(c2C(=O)Nc2ccccc2)CCC3)c1 do in these assays?
p53null 39C tox: -1%; NTMT1 inh: -5%; FH mod: 2%; p53null 32C kill: -2%; DRV1 agonist: -11; GALC G270D act: inactive

Results for Cc1ccccc1Nc1c(-c2ccc(N3CCOCC3)cc2)nc2ncccn12 ?
p53null 39C tox: 13µM*; NTMT1 inh: -4%; FH mod: -14%; p53null 32C kill: 13µM*; DRV1 agonist: -27; GALC G270D act: inactive
